In PubChem BioAssay (EPA / NIEHS) one finds outcome and AC50 data, which are given here for 32 compounds.

The nature of assay [1]: ATG_GRE_CIS: Attagene CIS-FACTORIAL HepG2 Assay for human Glucocorticoid Response Elements (GRE) (AID 2282947). The settings on record: HepG2 GRE cis-reporter, Attagene multiplex mRNA; actives raise or lower the signal. The essentials: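 Transiently transfected HepG2 cells carrying GRE cis-reporter units (endogenous TF activity) dosed 24 h; reporter mRNA quantified by RT-PCR, 6-FAM labelling, HpaI digestion and capillary electrophoresis. Bidirectional fit versus DMSO baseline.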

Assay [2] can be described thus: ATG_ISRE_CIS: Attagene CIS-FACTORIAL HepG2 Assay for human Interferon Regulatory Factor 1 (IRF1) binding to an Interferon-Stimulated Response Element (ISRE) (AID 2282948). To be noted: HepG2 ISRE cis-reporter (Attagene), mRNA transcription readout; actives raise or lower the signal. The method in brief: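 Cell-based cis-reporter assay; HepG2; 24 h exposure; reporter mRNA by RT-PCR plus capillary electrophoresis fluorescence; activity in either direction scored relative to DMSO.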

Assay [3] in a line: ATG_M_32_CIS: Attagene CIS-FACTORIAL HepG2 Assay for M32 Transcription Factor (Internal Marker) (AID 2282949).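 Further: background control marker of the multiplexed CIS panel rather than a real target.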 To be noted: HepG2 Attagene cis-factorial M32 reporter, mRNA; actives raise or lower the signal. The method in brief:
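Fluorescent capillary electrophoresis peaks of HpaI-digested, FAM-labelled RT-PCR reporter products give the signal. Source: transiently transfected human liver HepG2 cells, 24 h after chemical dosing; bidirectional fitting against DMSO.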

A short description of assay [4]: ATG_M_06_CIS: Attagene CIS-FACTORIAL HepG2 Assay for M06 Transcription Factor (Internal Marker) (AID 2282950). The settings on record: HepG2 Attagene CIS-FACTORIAL M06 internal marker reporter; actives raise or lower the signal. The essentials:
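HepG2 cells transiently transfected with cis-regulated multiple reporter transcription units were exposed to chemical for 24 h; reporter mRNA was quantified by RT-PCR, 6-FAM primer labelling, HpaI digestion and capillary electrophoresis, fitted bidirectionally against DMSO.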

For assay [5], the target named is Hepatocyte nuclear factor 6 (Homo sapiens) (UniProt Q9UBC0). In words: ATG_HNF6_CIS: Attagene CIS-FACTORIAL HepG2 Assay for human Hepatocyte Nuclear Factor 6 (HNF6) (AID 2282952). To be noted: HepG2 Attagene cis-factorial HNF6 reporter transcription; actives raise or lower the signal. The method in brief:
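HepG2 cells transiently transfected with cis-element-driven multiple reporter transcription units, dosed 24 h; reporter mRNA quantified by RT-PCR, FAM primer extension, HpaI digestion and capillary electrophoresis; bidirectional fit versus DMSO baseline.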

For assay [6], the target named is Heat shock factor protein 1 (Homo sapiens) (UniProt Q00613). The assay is described as follows: ATG_HSE_CIS: Attagene CIS-FACTORIAL HepG2 Assay for human Heat Shock Transcription Factor 1 (HSE) (AID 2282953). The settings on record: HepG2 HSE cis-reporter, Attagene RNA transcription; actives raise or lower the signal. The method in brief: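 HepG2 cells transiently transfected with multiple reporter transcription units under cis-regulatory promoter control, measuring endogenous transcription factor activity. After 24 h chemical exposure, reporter mRNA quantified by RT-PCR, fluorescent labelling, HpaI digestion and capillary electrophoresis; bidirectional fit versus DMSO.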
Sequence of Heat shock factor protein 1 (Homo sapiens) (Q00613 whole entry, looked up): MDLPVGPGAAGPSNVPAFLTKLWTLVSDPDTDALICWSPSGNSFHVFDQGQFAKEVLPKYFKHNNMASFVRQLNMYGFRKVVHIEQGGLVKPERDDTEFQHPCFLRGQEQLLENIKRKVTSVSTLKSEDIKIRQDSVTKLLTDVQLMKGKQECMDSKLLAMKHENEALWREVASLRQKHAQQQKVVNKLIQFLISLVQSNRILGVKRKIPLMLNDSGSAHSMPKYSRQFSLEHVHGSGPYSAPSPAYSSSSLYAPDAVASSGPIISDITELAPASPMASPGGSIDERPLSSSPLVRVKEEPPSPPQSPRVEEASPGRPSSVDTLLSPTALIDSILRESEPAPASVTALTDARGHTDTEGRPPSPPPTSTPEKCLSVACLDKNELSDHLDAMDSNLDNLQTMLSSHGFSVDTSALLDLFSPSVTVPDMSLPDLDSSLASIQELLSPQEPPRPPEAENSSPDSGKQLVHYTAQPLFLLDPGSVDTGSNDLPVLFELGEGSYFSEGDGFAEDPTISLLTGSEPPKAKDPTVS

Assay [7] can be described thus: ATG_MRE_CIS: Attagene CIS-FACTORIAL HepG2 Assay for human Metal Responsive Element (MRE) (AID 2282954). To be noted: HepG2 MRE cis-reporter transcription, Attagene multiplex; actives raise or lower the signal. The essentials:
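HepG2 cells transiently transfected with cis-element-driven reporter units; mRNA measured 24 h after dosing. Reporter transcripts quantified by RT-PCR, FAM labelling, HpaI digestion and capillary electrophoresis; bidirectional fit versus DMSO.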

A short description of assay [8]: ATG_PBREM_CIS: Attagene CIS-FACTORIAL HepG2 Assay for human Phenobarbital-responsive Enhancer Module (PBREM) (AID 2282955). The settings on record: HepG2 PBREM cis-reporter, Attagene multiplexed transcription; actives raise or lower the signal. The method in brief: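 Transfected liver-derived HepG2 cells exposed 24 h; PBREM reporter transcript quantified via RT-PCR and capillary electrophoresis, with activity in either direction referenced to DMSO.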

Assay [9] addresses Hypoxia-inducible factor 1-alpha (Homo sapiens) (UniProt Q16665). The assay is described as follows: ATG_HIF1a_CIS: Attagene CIS-FACTORIAL HepG2 Assay for human Hypoxia Inducible Factor 1 (HIF1A) (AID 2282951). The settings on record: HepG2 Attagene cis-factorial HIF1a reporter transcription; actives raise or lower the signal. The essentials:
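Dosed 24 h, transfected HepG2 cells yielded total RNA whose reporter transcripts were RT-PCR-amplified and sized by capillary electrophoresis using fluorescent labelling; DMSO defined baseline, with gain and loss of signal both fitted.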

SMILES strings stand for the structures. Activity calls are given as the source filed them. How the source made its calls: active means hit-call score of the fitted dose curve at least 0.9, where 1 is the maximum; inactive means score below 0.9.

Sequence of Hypoxia-inducible factor 1-alpha (Homo sapiens) (Q16665 whole entry, looked up): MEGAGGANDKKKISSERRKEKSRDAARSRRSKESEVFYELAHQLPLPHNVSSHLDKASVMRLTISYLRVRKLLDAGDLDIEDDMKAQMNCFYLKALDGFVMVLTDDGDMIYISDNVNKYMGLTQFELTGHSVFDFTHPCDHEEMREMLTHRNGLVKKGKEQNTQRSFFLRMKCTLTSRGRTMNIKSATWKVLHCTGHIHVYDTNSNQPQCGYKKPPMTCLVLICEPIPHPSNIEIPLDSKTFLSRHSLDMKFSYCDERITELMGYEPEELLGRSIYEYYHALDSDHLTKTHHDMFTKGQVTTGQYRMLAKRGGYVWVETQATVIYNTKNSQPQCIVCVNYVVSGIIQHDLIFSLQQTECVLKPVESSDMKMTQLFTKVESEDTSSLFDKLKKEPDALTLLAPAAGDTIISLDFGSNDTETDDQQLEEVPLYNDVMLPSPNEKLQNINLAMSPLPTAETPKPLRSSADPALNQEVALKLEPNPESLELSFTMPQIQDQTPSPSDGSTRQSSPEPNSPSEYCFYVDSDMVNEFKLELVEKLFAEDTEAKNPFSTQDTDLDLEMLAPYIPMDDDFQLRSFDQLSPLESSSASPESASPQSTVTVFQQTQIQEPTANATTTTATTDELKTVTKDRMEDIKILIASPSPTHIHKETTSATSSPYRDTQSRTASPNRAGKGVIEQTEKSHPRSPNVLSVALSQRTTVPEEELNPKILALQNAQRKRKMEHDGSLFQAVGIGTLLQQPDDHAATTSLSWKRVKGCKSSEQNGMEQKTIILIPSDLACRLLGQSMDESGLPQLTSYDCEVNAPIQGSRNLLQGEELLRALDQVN
Sequence of Hepatocyte nuclear factor 6 (Homo sapiens) (Q9UBC0 whole entry, looked up): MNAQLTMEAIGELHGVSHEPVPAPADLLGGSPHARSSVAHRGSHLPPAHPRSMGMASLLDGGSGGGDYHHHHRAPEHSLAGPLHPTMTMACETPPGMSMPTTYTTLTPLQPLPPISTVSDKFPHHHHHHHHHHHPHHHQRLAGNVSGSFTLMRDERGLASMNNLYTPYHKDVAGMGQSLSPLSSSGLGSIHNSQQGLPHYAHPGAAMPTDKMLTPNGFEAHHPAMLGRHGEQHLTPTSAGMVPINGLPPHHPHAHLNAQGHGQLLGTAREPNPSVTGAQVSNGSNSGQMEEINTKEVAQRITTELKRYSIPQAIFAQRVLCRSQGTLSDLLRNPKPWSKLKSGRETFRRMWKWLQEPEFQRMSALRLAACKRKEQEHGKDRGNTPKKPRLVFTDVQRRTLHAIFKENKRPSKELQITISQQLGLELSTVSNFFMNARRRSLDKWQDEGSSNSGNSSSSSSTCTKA

As to `CC(C)Oc1ccccc1O`, the compound was called inactive in assay [1], in [2], in assay [3], in assay [4], in [5] and in assay [6]. Further, the compound was classed as inactive in assay [7] and in assay [8].
The term AC50 denotes the concentration giving half of the maximal activity seen. On to `CC(C)C[C@H]1C(=O)N2CCC[C@H]2[C@]2(O)O[C@](NC(=O)[C@@H]3C=C4c5cccc6[nH]c(Br)c(c56)C[C@H]4N(C)C3)(C(C)C)C(=O)N12`, for which the compound was called inactive in [1], in [3], in assay [4], in assay [5] and in assay [6]. Further, the AC50 in assay [2] is 3.76 µM (active); in assay [7] it was 2.16 µM (active); in [8], 0.744 µM (active).
For the compound `O=C1CCCCCCCCCCCCCCO1`, the outcome in assay [1], in assay [2], in assay [3], in assay [4], in [5] and in assay [6] was inactive.
On to `O=[N+]([O-])c1ccc(Nc2ccc(Nc3ccccc3)c(S(=O)(=O)O)c2)c([N+](=O)[O-])c1`, for which the compound was classed as inactive in [1], in assay [2], in [3], in assay [4], in assay [9] and in assay [8]. Besides, the AC50 in assay [6] is 178 µM (active); in [7], 100 µM (active).
Take `CCOC(=S)SSC(=S)OCC`: the compound was called inactive in [1], in assay [2], in assay [3], in assay [4], in assay [9] and in assay [7]. For the same compound, the half-maximal activity concentration (AC50) in [6] is 157 µM (active).
For `CC1CCC(C(C)CS)CC1S` (centres undefined), the AC50 in assay [1] is 55 µM (active); in [9], 53.7 µM (active); in [5] it was 46.8 µM (active). For the same compound, the compound was classed as inactive in assay [2], in assay [3], in assay [6] and in assay [7].
Regarding `Cc1cc(C2(c3cc(C)c(O)cc3C)OS(=O)(=O)c3ccccc32)c(C)cc1O`, the compound was called inactive in assay [1], in assay [2], in assay [3], in [4], in assay [5] and in assay [7]. Further, in [8], the result was inactive.
For the compound `CNCCCC12CCC(c3ccccc31)c1ccccc12`, the compound was called inactive in [1], in assay [3], in assay [4], in [6] and in assay [8]. Besides, the AC50 was 17.9 µM (active) in [2] and 16.6 µM (active) in assay [7].
Take `COC(=O)Cc1cccc2ccccc12`: the result in assay [1], in [2], in assay [3], in assay [4], in [9] and in [6] was inactive. Besides, the call in assay [7] and in assay [8] was inactive.
On to `CCN(CC)c1ccc(C(=C2C=CC(=[N+](CC)CC)C=C2)c2ccc(S(=O)(=O)O)cc2S(=O)(=O)[O-])cc1`, for which the compound was classed as inactive in assay [1], in assay [2], in assay [3], in [9], in assay [5] and in assay [6]. Further, the compound was classed as inactive in [7].
For `O=C(O)CCSCCC(=O)O`, the call in assay [1], in assay [2], in [3], in assay [9], in [5] and in assay [6] was inactive. For the same compound, the result in assay [7] and in assay [8] was inactive.
As for `COc1ccnc(CS(=O)c2nc3cc(OC(F)F)ccc3[nH]2)c1OC` (centres undefined), the call in assay [1], in assay [2], in [3], in assay [4], in [9] and in [5] was inactive. Moreover, the result in assay [7] and in assay [8] was inactive.
Regarding `CN1Cc2c(N)cccc2C(c2ccccc2)C1` (centres undefined), the compound was called inactive in assay [1], in assay [2], in [3], in [4], in assay [6] and in assay [7].
Consider `CN(C)c1ccc(O)c2c1C[C@H]1C[C@H]3[C@H](N(C)C)C(=O)C(C(N)=O)=C(O)[C@@]3(O)C(=O)C1=C2O`, for which the call in [1], in assay [2], in assay [3], in assay [4], in assay [9] and in assay [7] was inactive. For the same compound, in [8], the outcome was inactive.
With `CC(C)c1cccc(O)c1`, the call in assay [1], in [2], in assay [4], in assay [9], in assay [5] and in assay [6] was inactive. In addition, the outcome in assay [7] and in assay [8] was inactive.
As to `CC(C)(CO)[N+](=O)[O-]`, the compound was called inactive in [1], in assay [2], in assay [4], in assay [9], in assay [5] and in assay [6]. Moreover, the compound was called inactive in assay [7].
With `O=C(O)CCCCC1CCSS1` (centres undefined), the compound was classed as inactive in assay [1], in assay [2], in assay [5], in assay [6] and in assay [7].
Regarding `CC(C)C1CCC(O)CC1` (centres undefined), the compound was classed as inactive in assay [2], in assay [3], in assay [4], in [9], in assay [5] and in [6]. Further, the compound was called inactive in assay [7].
On to `CCOc1ccccc1OCC`, for which the compound was called inactive in assay [2], in assay [3], in assay [4], in [9], in [5] and in assay [6]. Moreover, in assay [7], the result was inactive.
Turning to `CCCCCCCCCCN`, the compound was classed as inactive in assay [1], in assay [2], in [4], in assay [9], in assay [7] and in assay [8].
In the case of `CC(C)=CCCC(C)=CCCC(C)=CCO`, the outcome in [2], in [3], in assay [4], in assay [9], in assay [5] and in assay [6] was inactive. In assay [7], the outcome was inactive.
As for `O=C=NC1CCC(CC2CCC(N=C=O)CC2)CC1` (centres undefined), the compound was classed as inactive in [1], in [2], in assay [4], in [9], in assay [5] and in assay [7]. In addition, in assay [8], the AC50 was 63.1 µM (active).
As to `CCCCc1ccc(N)cc1`, the compound was classed as inactive in assay [1], in assay [2], in [3], in assay [9], in [5] and in assay [6]. Moreover, the outcome in [7] and in assay [8] was inactive.
For the compound `CCCCCCCCCCCCOCCO`, the compound was classed as inactive in assay [1], in assay [4], in assay [5], in [6] and in [8]. The AC50 in assay [2] is 20.4 µM (active); in [7] it was 52.1 µM (active).
For the compound `C=C(C)C(=O)O`, the outcome in assay [2], in assay [3], in assay [4], in assay [9], in [5] and in assay [6] was inactive. In addition, the compound was called inactive in assay [7].
On to `O=C1CCc2ccccc2O1`, for which the outcome in assay [1], in [2], in [4], in [9], in [5] and in assay [6] was inactive. Further, in assay [7], the call was inactive.
Turning to `CCC(C)CCCC(C)(C)O` (centres undefined), the compound was classed as inactive in assay [1], in [2], in assay [4], in [9], in assay [5] and in assay [7].
With `C=C(C)[C@@H]1CC[C@@H](C)C[C@@H]1O`, the compound was called inactive in assay [2], in assay [3], in assay [4], in assay [9], in assay [5] and in assay [6].
On to `COc1ccc(Nc2ccccc2)c(C)c1`, for which the compound was called inactive in assay [1], in [2], in [4], in assay [9], in [5] and in [6]. The AC50 in assay [7] is 128 µM (active).
Consider `C[C@H]1C[C@@H]2[C@H]([C@@H](O)C[C@@]3(C)[C@H]2CC[C@]3(O)C(=O)CO)[C@@]2(C)C=CC(=O)C=C12`, for which the AC50 in [1] was 0.151 µM (active). The outcome in [2], in assay [4], in assay [5] and in [7] was inactive.
`CC(C=O)Cc1ccc(C(C)C)cc1` (centres undefined): the compound was called inactive in assay [1], in assay [2], in assay [3], in assay [9], in assay [5] and in [6]. In addition, the compound was called inactive in assay [7] and in assay [8].
Turning to `C/C=C(\C)C(=O)OCc1ccccc1`, the compound was classed as inactive in assay [2], in assay [3], in [4], in assay [9], in assay [5] and in assay [6]. Besides, the compound was classed as inactive in assay [7].
